Results filed as inconclusive are left out. A number with no mark means an inactive call. Calls follow the shape of the dose curve; as a rule, active = well fitted inhibition curve with a large enough effect; inconclusive = small, poorly fitted or top-dose-only effect; inactive = no such curve, though single readings can be large or run the other way. Bridge positions count the residues as written; N and C are the ends. Square brackets hold non-standard residues; d marks the D form. Peptide text beside a SMILES is read from it. NMeY = CN[CH](Cc1ccc(O)cc1)C(=O)O

For the assay, the target named is Retinaldehyde dehydrogenase 3 (Homo sapiens) (UniProt P47895). The experiment in a line: qHTS for Inhibitors of the Aldehyde Dehydrogenase Family (ALDH1A3) Primary screen (AID 2061315).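 Also: plate controls were DMSO vehicle for no effect and reference inhibitor for full effect.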 Conditions: ALDH inhibition qHTS; series mostly up to 56 µM; activity change, negative = inhibition: at the top concentration. Background: In qHTS, concentration-response curves come from the screen itself.
Regarding `CC(C)=CCC[C@](C)(O[C@@H]1O[C@H](CO[C@@H]2OC[C@@H](O)[C@H](O)[C@H]2O)[C@@H](O)[C@H](O)[C@H]1O)[C@H]1CC[C@]2(C)[C@@H]1[C@H](O)C[C@@H]1[C@@]3(C)CC[C@H](O[C@@H]4O[C@H](CO)[C@@H](O)[C@H](O)[C@H]4O)C(C)(C)[C@@H]3CC[C@]12C`, the “activity change, negative = inhibition” value was -28.2% [at 28 µM].

Take `CC1(C)CC[C@]2(C(=O)O)[C@H](O)C[C@]3(C)C(=CCC4[C@@]5(C)CC[C@H](O[C@@H]6OC[C@@H](O)[C@H](O)[C@H]6O)[C@@](C)(C(=O)O)C5CC[C@]43C)[C@@H]2C1` (stereo not given in full): the “activity change, negative = inhibition” value is 14.4% [at 16.9 µM]. For the compound `CC[C@H](C)/C=C(C)/C=C/C1=CC2=CC(=O)[C@]3(C)OC(=O)[C@@H](C(C)=O)[C@@H]3C2=CO1`, the “activity change, negative = inhibition” value was 7.44%.

Take `CCc1cc(CC[C@]2(C3CCCC3)CC(O)=C(Cc3nc4nc(C)cc(C)n4n3)C(=O)O2)cc(CC)n1`: the “activity change, negative = inhibition” value is -4.97%. Next, `C=C1C(=O)OC2/C=C(\CO)CC/C=C(\C=O)CC(OC(=O)CC(C)C)C12` (stereo not given): -21.5%. With `CC1=C2CC(=O)C(C)CC/C=C(\C)CC2OC1=O` (stereo not given), the “activity change, negative = inhibition” value is 9.21%. Turning to `C[C@@H]1O[C@@H](O[C@H]2[C@H](O[C@H]3[C@H](O[C@H]4CC[C@@]5(C)C(CC[C@]6(C)C5CC=C5[C@@H]7CC(C)(C)C[C@@H](O)[C@]7(C)CC[C@]56C)[C@@]4(C)CO)O[C@H](C(=O)O)[C@@H](O)[C@@H]3O)OC[C@H](O)[C@@H]2O)[C@H](O)[C@H](O)[C@H]1O` (stereo not given in full), the “activity change, negative = inhibition” value is 11.6% [at 16.9 µM]. On to `COC1C2=C(COC2=O)C2(C)CCCC(C)(CO)C2C1OC(=O)c1ccccc1` (stereo not given), for which the “activity change, negative = inhibition” value is -6.26% [at 28 µM]. For the compound `CC1CC(=O)C2=C(CCC3(O)C(O)c4c(O)cccc4C(=O)C23O)C1` (stereo not given), the “activity change, negative = inhibition” value was -2.08%.

Regarding `C=CC1C(O[C@@H]2O[C@H](CO)[C@@H](O)[C@H](O)[C@H]2O)OC=C(C(=O)OC)C1CC(=O)O` (stereo not given in full), the “activity change, negative = inhibition” value was -17.6% [at 28 µM]. To `COc1cc(O)cc(/C=C/c2ccc(O[C@@H]3O[C@H](CO)[C@@H](O)[C@H](O)[C@H]3O)cc2)c1` belongs -24.8% [at 28 µM]. With `Cc1ccc(Nc2nnc(-c3ccc([N+](=O)[O-])cc3)o2)cc1Cl`, the “activity change, negative = inhibition” value was 15.4%. Turning to `C=C1C(=O)O[C@@H]2C=C(COC(C)=O)CC/C=C(\CO)CC[C@@H]12`, the “activity change, negative = inhibition” value is 18.8%. On to `C[C@@H](CC[C@@H]1[C@@]2(C)CCCC(C)(C)C2CC[C@@]1(C)O)CC(=O)O` (stereo not given in full), for which the “activity change, negative = inhibition” value was 4.77%. To `C=CC(C)(O)CO[C@@H]1O[C@H](CO)[C@@H](O)[C@H](O)[C@H]1O` (stereo not given in full) belongs -3.56%; to `Cc1ccccc1N1CCN(S(=O)(=O)C[C@]23CC[C@H](C[C@@H]2NC(=O)[C@@H](N)CCS(C)(=O)=O)C3(C)C)CC1`, -1.08%; to `CC(=O)O[C@@H]1C[C@H](O)[C@@]23CO[C@H](O)[C@]1(C)C2C[C@@H](O)[C@]1(C)C3C(=O)[C@H](OC(C)=O)[C@@]2(C)[C@H](c3ccoc3)C[C@H]3O[C@]321` (stereo not given in full), -4.48% [at 16.9 µM]. To `COc1cc(-c2ccc(O)cc2)c(OC)c(O)c1C1=CC(=O)OC1CC(=O)O` (stereo not given) belongs 0.581%. To `C=C1CC23CC1CCC2C12OC(=O)C(C)(C(O)CC1O)C2C3C(=O)O` (stereo not given) belongs -14.9%.

As for `C[C@@H]1O[C@@H](OC2C(O[C@H]3[C@H](O[C@H]4CC[C@@]5(C)C(CC[C@]6(C)C5CC=C5C7CC(C)(C)CC(O)[C@]7(C)CC[C@]56C)C4(C)C)O[C@H](C(=O)O)[C@@H](O)[C@@H]3O)OC(CO)C(O)C2O)[C@H](O)[C@H](O)[C@H]1O` (stereo not given in full), the “activity change, negative = inhibition” value was -8.76% [at 16.9 µM]. For the compound `CO[C@H]1O[C@@H]2O[C@]3(C)CC[C@H]4[C@H](C)CC[C@@H]([C@H]1C)[C@@]24OO3`, the “activity change, negative = inhibition” value was -0.7%. With `C=C(C)[C@@H]1CC[C@]2(C(=O)O)CC[C@]3(C(=O)O)[C@H](CCC4[C@@]5(C)CCC(=O)C(C)(C)C5CC[C@]43C)C12` (stereo not given in full), the “activity change, negative = inhibition” value was 11.7% [at 28 µM]. Regarding `CC(=O)OCC(=O)[C@@]12O[C@@H]1C[C@H]1[C@@H]3CC=C4C[C@@H](O)CC[C@]4(C)[C@H]3CC[C@@]12C`, the “activity change, negative = inhibition” value was 19.6%. In the case of `CCC[C@@H]1C[C@@H](C(=O)N[C@@H]([C@H]2O[C@H](SC)[C@H](O)[C@@H](O)[C@@H]2O)[C@@H](C)O)N(C)C1`, the “activity change, negative = inhibition” value was 5.31%.

`CC1(C)COC(=O)[C@@H]1O[C@@H]1O[C@H](CO)[C@@H](O)[C@H](O)[C@H]1O`: the “activity change, negative = inhibition” value is -1.29%. As for `C=C(CCO)C(=O)OCC1OCC(OC(=O)C(=C)CCO[C@@H]2O[C@H](COC(=O)C(=C)CCO[C@@H]3O[C@H](CO)[C@@H](O)[C@H](O)[C@H]3O)[C@@H](O)[C@H](O)[C@H]2O)C(O)C1O` (stereo not given in full), the “activity change, negative = inhibition” value was -2.72% [at 16.9 µM]. For the compound `C=CC(C)(C)c1[nH]c2ccccc2c1C[C@@H]1NC(=O)[C@H](Cc2c[nH]c3ccccc23)NC1=O`, the “activity change, negative = inhibition” value is -9.48% [at 28 µM]. On to `COc1cc(O)c2c(c1)C1(OC2=O)C(C)=CC(=O)C1O` (stereo not given), for which the “activity change, negative = inhibition” value was -20.9%.

Regarding `CCC(C)C1NC(=O)C2CCCN2C(=O)C(NC(C)=O)C(C)OC(=O)C(Cc2ccc(OC)cc2)N(C)C(=O)C2CCCN2C(=O)C(C(C)C)NC1=O` (stereo not given) (Ac-TPIVP[NMeY](Me); ester 1-C; configuration not given here), the “activity change, negative = inhibition” value was 13.5% [at 16.9 µM]. Regarding `CC(=O)OC12CC(C)C(OC(=O)c3ccccc3)C1/C=C(/C)C(OC(=O)c1ccccc1)CC(=O)C(C)(C)/C=C/C(C)C2=O` (stereo not given), the “activity change, negative = inhibition” value was 2.19% [at 16.9 µM]. Next, `CC(C)C1=CC2C(CC[C@]2(C)O)[C@](C)(O)CC1` (stereo not given in full): 11.1%. For `COc1cc(C)c(C(=O)OC2C(C)OC(OC3CCC(C)C4C3C=C(C)C3/C(C)=C\CC/C(C)=C/C5(C)C=C(C(=O)O)C(C)CC56OC(=O)/C(=C(\O)C34C)C6=O)C(O)C2O)c(OC)c1` (stereo not given), the “activity change, negative = inhibition” value is -0.506% [at 16.9 µM]. In the case of `CC1CC(=O)C2C(O)(C1)CC(O)C13OC1c1c(O)cccc1C(=O)C23O` (stereo not given), the “activity change, negative = inhibition” value is 3.75%. Regarding `COc1cc2ncnc(Nc3cccc(I)c3)c2cc1OC`, the “activity change, negative = inhibition” value is -10.3%.

Take `C=C(C)C1Cc2c(ccc3c2OCC(c2ccc(O)cc2O)C3)O1` (stereo not given): the “activity change, negative = inhibition” value is -0.986%. Next, `CC(C)C(C)C(O)C1CC23CC(=O)C4(O)C(=C2CCC3C1C)C=CC1(O)CC(O)CCC14C` (stereo not given): 3.69% [at 28 µM]; `COc1cc(C(CO)CO[C@@H]2O[C@H](CO)[C@@H](O)[C@H](O)[C@H]2O)ccc1O` (stereo not given in full): -3.77%. Turning to `COc1cc(/C=C/C(=O)OC2CC(OC(C)=O)C(OC(C)=O)C3C2CCC2C(=O)OC(c4ccoc4)CC23C)ccc1O[C@@H]1O[C@H](CO)[C@@H](O)[C@H](O)[C@H]1O` (stereo not given in full), the “activity change, negative = inhibition” value is 12% [at 16.9 µM]. `C/C(=C\CCC(C)(O)c1ccc(C)cc1)C(=O)O` (stereo not given): the “activity change, negative = inhibition” value was -11.9%. To `N#Cc1cccc(C(=O)Nc2cc(-c3ccccc3)nn2-c2ccccc2)c1` belongs 7.48%.
